Test results as given in the supplement of paper PMC9948646.

What follows are molecules tested on gramicidin D channels in DC22:1PC lipid vesicles (bilayer-modifying potency) (assay: initial Tl+ fluorescence quench rate relative to no-drug control (NormRate, gramicidin monomer-dimer shift) (ratio (fold of control)); higher = stronger bilayer-modifying effect (equilibrium shifted toward conducting dimers), active = 1.5 or more). Settings: 10 µM; lipid concentration 50 µM; temperature: 25 °C.
Procedure: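 Stopped-flow fluorescence quench assay: ANTS-loaded DC22:1PC large unilamellar vesicles doped with gramicidin D (1:2000), 50 µM lipid, equilibrated 10 min with 10 µM drug (0.1% DMSO), mixed with Tl+ quench buffer at 25°C. Initial quench rate (Tl+ influx) was fitted with a modified stretched exponential and normalised to the no-drug control rate (NormRate); duplicates from two independent LUV preparations (triplicates for 7 drugs).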

Initial Tl+ fluorescence quench rate, active:
CNC(=O)[C@@H]1Cc2c([nH]c3cc(Cl)ccc23)C2(CCN(CCc3ccccc3)CC2)N1 2.52
CC(C)[C@H](NC(=O)Cc1cccc2ccccc12)C(=O)Nc1cccc(C#N)c1 1.74
O=C1Nc2ccc(Br)cc2[C@]12NCCc1c2[nH]c2ccccc12 3.74
COc1cc(OC)cc(C(=O)NC[C@@H]2Cc3cc(Cl)cc(-c4ccncc4)c3O2)c1 2.47
CNC(=O)CNc1nc(-c2ccccn2)nc2scc(-c3ccccc3)c12 5.21
CS(=O)(=O)c1ccc(C(=O)N(C[C@H]2CCCO2)c2nc3ccccc3s2)cc1[N+](=O)[O-] 2.09
CC(C)(C)n1nc(Cc2ccc(F)c(Cl)c2)c2c(N)ncnc21 1.84
c1ccc(Oc2ccc(-c3cncc(-c4ccc5[nH]ccc5c4)n3)cc2)cc1 1.69
C[C@H](C(N)=O)N1CCCC[C@@H]1c1ccc(OCc2cccc(F)c2)cc1 2.68
O=C(NCCc1ccccc1)c1cc(-c2cccnc2)cnc1NCC1CC1 2
CC(C)n1nc(-c2cc3c(Cl)cccc3[nH]2)c2c(N)ncnc21 3.74
COc1ccc(OC)c(NCc2ccc3nc(N)nc(N)c3c2Cl)c1 1.54
COc1ccc(Cn2cnc3c(-c4ccco4)nc(Cl)nc32)cc1 1.59
COc1ccc(-c2nnc3ccc(-c4cccc(C(C)C)c4)cn23)cc1OC 2.38
COC(=O)c1cccc2oc(-c3cccc(OC)c3NC(=O)c3cc(-c4ccccc4)on3)nc12 1.76

Initial Tl+ fluorescence quench rate, inactive:
O=C(NC1CC1)c1ccc(N2CCC(Cc3ccccc3)CC2)nc1 1.43
COC(=O)C1=C(C)NC(C)=C(C(=O)OC(C)C)[C@@H]1c1cccc2nonc12 1.33
CC(=O)NC[C@@H]1CN(c2ccc(N3CCOCC3)c(F)c2)C(=O)O1 1.08
Cc1cc(NCC(C)C)c2n[nH]c(-c3ccccc3)c2n1 1.11
CCS(=O)(=O)N(Cc1ccco1)Cc1cc2ccc(C)cc2nc1O 1.26
COc1ccccc1OCCCCn1c(C2CC2)nc2ccccc21 1.18
Cc1nnc(NC(=O)c2cn(-c3ccccc3)nc2-c2ccccc2C)o1 1.02
COC(=O)c1ccc(F)cc1NS(=O)(=O)c1cccc(-c2cnn(Cc3ccccc3)c2)c1 1.25
CC(=O)Nc1ccc(-c2noc(C[C@@H]3CCCN(Cc4cccc(F)c4C)C3)n2)cc1 1.29
Clc1ccc(Cl)c(CO[C@H]2CCCC[C@@H]2n2ccnc2)c1 1.09
O=C(NCCN1CCCC1)c1cc(NCCN2CCOCC2)nc2ccc(Cl)cc12 1.15
CNc1nnc(Sc2cnn(-c3ccccc3)c(=O)c2Cl)s1 1.04
CC(C)(C)C(=O)N(CCCCCCN1C[C@H](O)[C@@H](O)[C@H](O)[C@H]1CO)C1CCCCCC1 1.15
CCCn1c(CNc2ccccc2O)nc2ccccc21 1.05
C[C@H]1CCCN(C(=O)[C@H](C)Nc2cc(Cl)ccc2N2CCOCC2)C1 1.23
NCCC[C@](N)(C(=O)O)C(F)F 1.07
Nc1nc(N)c2c3c(sc2n1)CN(Cc1ccccc1)CC3 1.04
O=C(N[C@H]1CCN(c2ccnc3ccccc23)C1)c1cccc(C(F)(F)F)c1 1.27
Cc1ccc2[nH]c3c(NCCN(C)C)ncnc3c2c1 1.05
CC(=O)NC[C@H]1CN(c2ccc(N3CCSCC3)c(F)c2)C(=O)O1 1.09
Brc1c(-c2ccc3c(c2)OCO3)nc2ncccn12 1.12
CN(C)CCNC(=O)N1CCCN(c2ncnc3cc(-c4ccccc4)sc23)CC1 1.11
